Assay outcomes (PubChem)
This is a sample that favours compounds with a hit; in the whole collection about 2.4% have one here.
p53ts 39C tox = qHTS Screen for Compounds that Selectively Target Cancer Cells with p53 Mutations: Cytotoxicity of p53ts Cells at the Nonpermissive Temperature | H1299-p53A138V viability at 39C, ATP luminescence, 24 h | Potency, µM (titrated, usually from 46.1 µM), inactives show at the top dose activity change, negative = cell killing, most hits filed as cytotoxic | 1.5% of 130,000 active | AID 902, 2007; further: on the % scale 0 is the no-effect control and ±100 the full control effect; nearly all actives have a fitted effect of over 55% in size
FLuc inh = qHTS Assay for Inhibitors of Firefly Luciferase; Luciferin 4-monooxygenase (Photinus pyralis), P08659; purified firefly luciferase, luminescence, 8 min; Potency, µM (top dose mostly 57.1 µM), inactives show at the top dose activity change, negative = inhibition, hits mostly inhibitors; 2.2% of 72,000 active; further: on the % scale 0 is the no-effect control and ±100 the full control effect; nearly all actives have a fitted effect of over 40% in size
Target sequence (P08659 whole entry, looked up): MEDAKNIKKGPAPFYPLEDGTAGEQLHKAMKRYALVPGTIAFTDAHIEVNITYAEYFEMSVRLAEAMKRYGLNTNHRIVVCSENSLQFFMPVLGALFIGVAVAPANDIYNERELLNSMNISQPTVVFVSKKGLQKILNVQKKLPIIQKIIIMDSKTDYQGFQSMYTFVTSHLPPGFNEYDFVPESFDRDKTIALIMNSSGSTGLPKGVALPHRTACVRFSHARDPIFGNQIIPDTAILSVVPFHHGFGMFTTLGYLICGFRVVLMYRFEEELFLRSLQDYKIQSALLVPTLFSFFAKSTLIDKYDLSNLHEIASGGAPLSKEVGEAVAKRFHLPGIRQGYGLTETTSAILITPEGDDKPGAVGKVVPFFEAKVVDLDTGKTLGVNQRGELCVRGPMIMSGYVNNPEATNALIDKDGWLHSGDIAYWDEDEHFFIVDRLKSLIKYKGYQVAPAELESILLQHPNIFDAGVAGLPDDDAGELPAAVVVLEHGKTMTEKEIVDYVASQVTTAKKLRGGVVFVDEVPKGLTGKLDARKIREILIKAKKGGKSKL
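Compounds were tested as concentration series (qHTS) against purified P. pyralis luciferase with luciferin and 10 uM ATP in 50 mM imidazole pH 7.2, 50 mM KCl, 7 mM MgCl2, 0.01% Tween 20, 0.05% BSA. Luminescence was read after 8 min at ambient temperature.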
p53ts 32C tox = qHTS Screen for Compounds that Selectively Target Cancer Cells with p53 Mutations: Cytotoxicity of p53ts Cells at the Permissive Temperature; H1299-p53A138V at 32C, ATP luminescence viability, 24 h; Potency, µM (series often up to 46.1 µM), without a hit: at the highest dose activity change, negative = cytotoxicity, usual class: cytotoxic; 0.93% of 130,000 active;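 further: 0% = DMSO and -100% = full killing by reference compound; nearly all actives have a fitted effect of over 55% in size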
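H1299-p53 A138V cells (temperature-sensitive p53) exposed 24 h to up to 46 uM compound at 32C, where p53 is wild-type in conformation. Viability read as ATP luminescence and normalised to DMSO and 100 uM tamoxifen. AC50 fitted with the Hill equation.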
Peg3 imprint = qHTS Assay for Compounds that Induce Erasure of Genomic Imprints; mouse ES Peg3-LacZ reporter, beta-gal luminescence, 40 h; Potency, µM (doses to about 60.7 µM), for the others: top-dose activity change, positive = activation, hits mostly activators; 0.02% of 110,000 active; AID 1948, 2009
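Gelatin-coated wells received 300 freshly trypsinized female ES cells with a Peg3LacZ-Neo reporter on the maternal allele, then incubated 40 hours at 37C. BetaGlo was added for 5 minutes at room temperature before a single luminescence read.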
IkB sig inh = IkB Signaling; AID 445, 2006; 0.04% of 110,000 active; ABC-DLBCL IkBa-CBG/CBR dual luciferase ratio, 4 h; response scale: scaled: untreated 0%, proteasome inhibitor 100%; Potency, µM (series often up to 57.1 µM), for inactives: top-dose IkBa stabilization activation; active means well fitted curve in the direction sought with a large enough effect in the signal ratio, not every such curve was filed as active; inconclusive means small, poorly fitted or top-dose-only effect, or a change in a side signal; the % refers to the signal ratio;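 further: the direction sought is a rising ratio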
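Luminescence ratio of IκBα-fused green versus native red beetle luciferase in OCI-Ly3 cells, 4 h post-doxycycline with compound; red signal alone, scaled from basal (0%) to zero light (-100%), flagged nonspecific or cytotoxic effects.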
* hit, by the source's call; ? = inconclusive; / = not tested or not shown; ! = not confirmed by another sample; [ ] = another dose, or the depositor's remark. Unless noted, the call rests on the fitted dose curve; in most records, active means well fitted curve in the direction sought with a large enough effect; inconclusive means small, poorly fitted or top-dose-only effect, or another doubt; inactive means no such curve, though single readings can be large; an effect the other way counts as inactive or inconclusive. Potency means the concentration at half of the fitted maximal effect.

SMILES	p53ts 39C tox	FLuc inh	p53ts 32C tox	Peg3 imprint	IkB sig inh
C[C@]12CC[C@H](O)CC1=CC[C@H]1[C@@H]2CC[C@@]2(C)C(N(CCO)CCO)CC[C@@H]12 (stereo not given in full)	/	/	/	3%[10.9 µM]	/
Cc1ccc(/C=C/C(=O)N2CCC(c3nc4ccccc4o3)CC2)cc1	?	/	-18%	12%[10.9 µM]	?
O=C1[C@H]2[C@H]3C=C[C@@H](C4[C@H]3[C@@H]3C(=O)N(CN5CCSCC5)C(=O)[C@H]43)[C@H]2C(=O)N1CN1CCSCC1 (stereo not given in full)	/	/	/	-6%[10.9 µM]	/
Cc1ccc(NC(=O)CN2C(=O)CSc3ccc(S(=O)(=O)N(C)C)cc32)cc1C	-5%	/	3%	-6%[10.9 µM]	0%
Cc1cc(C)cc(NS(=O)(=O)c2ccc3[nH]cc(C(=O)NCc4ccccc4Cl)c(=O)c3c2)c1	-8%	/	19%	-16%[10.9 µM]	3%
CCOC(=O)c1ccc(NCc2nc3ccccc3[nH]2)cc1	-21%	16µM*	-24%	-73%	?
O=C(Nc1ccc(S(=O)(=O)Nc2ccccc2)cc1)C1COc2ccccc2O1 (stereo not given)	22µM*	/	?	/	/
CN(C)CCNC(=O)c1ccc(-n2c(-c3ccccc3)cc3c2CCCC3)cc1	6%	/	4%	-24%[10.9 µM]	?
O=C(/C=C/Nc1ccc(F)c(Cl)c1)c1ccco1	?	16µM*	?	-12%	?
CC1=C(c2ccc(C(C)C)cc2)S(=O)(=O)N=C1N1CCC(C(=O)Nc2ccc(C)cc2)CC1	13µM*	/	?	-22%[10.9 µM]	2%
Cc1c(C(=O)Nc2cccc(C#N)c2)sc2nc3n(c(=O)c12)CCCCC3	6%	/	-16%	-12%[10.9 µM]	0%
COc1cc(-c2noc(-c3ccc(NCc4cccnc4)c([N+](=O)[O-])c3)n2)cc(OC)c1OC	?	/	-15%	-6%[10.9 µM]	4%
Cc1ccc(S(=O)(=O)c2nnn3c2nc(N2CCC(C)CC2)c2cc(Cl)ccc23)cc1C	-18%	/	7%	-10%[10.9 µM]	?
Fc1ccc(-c2nnc(NC3=NCCCCC3)o2)cc1	4µM*	2.5µM*	4µM*	-92%	?
Cc1cc(NC(=O)CCCS(=O)(=O)c2nc(-c3cccs3)cc(C(F)(F)F)n2)no1	?	-3%	?	-31%	?
COC(=O)c1ccc(NC(=O)Nc2ccc(F)cc2)cc1	-20%	20µM*	-7%	-56%	?
Cc1cc2nc(-c3ccc(NC(=O)C(C)C)cc3)oc2cc1C	-6%	-1%	10%	-30%	-4%
N#C/C(C(N)=O)=c1/ccc2c(c1)N1C3=C(CCCC3)CC3CCCCC31N=2 (stereo not given)	3%	16µM*	-1%	-8%	?
CCCOc1ccc(C(=O)Nc2cccc(NC(=O)c3ccc(Cl)cc3Cl)c2)cc1	7.9µM*	/	?	-13%[10.9 µM]	?
O=S(=O)(c1ccccc1)c1nc(-c2cccs2)oc1N1CCCCC1	5%	/	-3%	-4%[10.9 µM]	0%
O=c1c(-c2ccc(O)cc2)coc2cc(O)ccc12	/	10µM*!	/	-48%	-6%
CCc1ccc(-n2nnc(-c3nsc(NC(=O)c4ccccc4Cl)n3)c2C)cc1	-26%	/	-1%	-5%[10.9 µM]	?
CN(C)c1ccc(CNC(=O)CN2C(=O)CCn3nc(-c4cn(C)c5ccccc45)cc32)cc1	-2%	/	2%	-10%[10.9 µM]	?
CCOc1ccc2c(c1)sc(=NC(=O)C1CC1)n2C	?	13µM*	?	-38%	-2%
Nc1n[nH]c(-c2ccc(F)cc2)n1	7%	1%	-8%	/	-1%
SMILES	p53ts 39C tox	FLuc inh	p53ts 32C tox	Peg3 imprint	IkB sig inh
CN(C)C(=O)c1ccc(-c2nc(-n3ccnc3)c3ccccc3n2)cc1	10µM*	-5%[2.29 µM]	7.9µM*	-64%	0%[11.4 µM]
CCCCCOC(=O)c1[nH]c2c(c1C)C(=O)C(C(=O)OC)C(C)C2 (stereo not given)	-9%	?	-11%	2%	?
Cc1ccc(C(=O)Nc2cccc(C(=O)O)c2)cc1S(=O)(=O)N1CCCCC1	?	13µM*	13µM*	-90%	2%
O=c1/c(=C\c2ccc3c(c2)OCO3)sc2n1CCCN=2	13µM*	13µM*	13µM*	-81%	?
C=Cc1ccc(Cn2c(C(=O)O)c(CNCc3ccccc3)c3ccc(C)cc32)cc1	16µM*	/	?	3%[10.9 µM]	?
COCCOC(=O)c1[nH]c2c(c1C)C(=O)C(C(=O)OC)C(C)C2 (stereo not given)	10µM*	10µM*	16µM*	-34%	-1%
CCCCCCCC/C=C\CCCCCCCC(=O)N[C@@H](CO)Cc1ccc(O)cc1	32µM*	-4%	?	-32%	?
CCS(=O)(=O)c1ncc(Cl)c(C(=O)NCc2ccc(OC)cc2)n1	?	/	?	-27%[10.9 µM]	?
O=C(Cn1c(=O)n(-c2ccccc2)c(=O)c2c3c(sc21)CCCC3)Nc1ccccc1	13µM*	/	?	6%[10.9 µM]	5%
COc1cccc(CNC(=O)C2CCN(C(=O)N3CCOc4ccc(Cl)cc43)CC2)c1OC	-4%	/	12%	-6%[10.9 µM]	-3%
O=c1c(-c2ccccc2)n[nH]c2ccccc12	?	13µM*	?	-50%	0%
COc1ccc(-c2cn3ccc4ccccc4c3n2)cc1	11µM*	/	?	/	/
CC(C)(C)C(=O)Nc1ccc(-c2cn3ccsc3n2)cc1	0.79µM*	1µM*	0.63µM*	-52%	0%
COc1ccccc1C(=O)NCc1ccc2c(c1)OCO2	2%	1%	-5%	-16%	-1%
COc1ccc(-n2ncc3c(NC4CCCC4)ncnc32)cc1	2µM*	/	5µM*	-16%[10.9 µM]	-1%
CCOc1c(Cl)cc(C(=O)N(Cc2ccc(N(C)C)cc2)Cc2ccco2)cc1Cl	-19%	/	8%	-13%[10.9 µM]	?
Cc1cccn2cc(-c3ccc(F)cc3)nc12	?	7.9µM*	?	-82%	5%
O=C(NCCc1ccccc1)c1ccc(CSc2nc3cccnc3n2Cc2ccc(F)cc2)cc1	/	/	15%	/	/
Cc1ccc(C)c(Nc2nn3c(=O)c4ccc(C(=O)NCCc5ccccc5)cc4nc3s2)c1	3.2µM*	/	-6%	23%[10.9 µM]	?
